# High-throughput results as filed in PubChem.
# ELG1 repair inh: qHTS screen for small molecules that inhibit ELG1-dependent DNA repair in human embryonic kidney (HEK293T) cells expressing luciferase-tagged ELG1; AID 504467, 2011; HEK293T ELG1-luciferase reporter, luminescence, 16 h; DNA damage induced by 5-fluorouridine; 2.3% of 330,000 active; Potency, µM (titrated, usually from 46.1 µM), for the others: at the highest dose activity change, negative = inhibition, most hits filed as inhibitors; also: % is scaled to controls: 0 for no effect and ±100 for the full control effect; nearly all actives have a fitted effect of over 55% in size
#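 Reporter activity after DNA damage by 5-fluorouridine is monitored. Compound-treated cells incubate 16 hr at 37 °C, then ONE-Glo is added for 30 min before luminescence reading.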
# Rango complex inh: qHTS Assay for Inhibitors of Rango (Ran-regulated importin-beta cargo) - Importin beta complex formation. Importin subunit beta-1 (Homo sapiens), Q14974. Rango CFP/YFP FRET sensor + importin beta, 45 min. Potency, µM (series often up to 92.2 µM), without a hit: top-dose inhibition of complex formation. 0.031% of 340,000 active; calls by dose curve;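 also: 0% = DMSO wells and 100% = buffer wells lacking importin beta; nearly all actives have a fitted effect of over 15% in size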
#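 FRET biosensor (snurportin 1 IBB flanked by EYFP and cerulean), 50 nM, with compound 5 min, then 0.125 microM importin beta in PBS, 1 mM DTT, 0.02% Tween-20, 0.1% BSA. CFP/YFP ratio read after 45 min at room temperature; pre-read flags interference.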
# Rango release inh: qHTS Assay for Inhibitors of RanGTP induced Rango (Ran-regulated importin-beta cargo) - Importin beta complex dissociation | 0.071% of 340,000 active | Biochemical FRET Rango-importin beta, RanGTP-induced dissociation | Potency, µM (titrated, usually from 46.1 µM), for the others: at the highest dose activity change, negative = inhibition | Snurportin-1 (Homo sapiens) + GTP-binding nuclear protein Ran (Homo sapiens) + Importin …; calls by dose curve; also: % of control where 0% means no effect; nearly all actives have a fitted effect of over 45% in size
#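 FRET read at 45 min, room temperature: inhibitors block the CFP/YFP signal rise when RanGTP (0.6 uM Ran, 2 mM GTP, 0.2 uM RCC1) frees Rango (0.1 uM) from importin beta (0.25 uM). Pre-read after 5 min compound exposure flags interference.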
# PKM2 act: qHTS Assay for Activators of Human Muscle isoform 2 Pyruvate Kinase; Pyruvate kinase PKM (Homo sapiens), P14618; purified PKM2, Kinase-Glo ATP luminescence, activation; response scale: 0% is enzyme alone, no compound; Potency, µM (top dose mostly 57.5 µM), without a hit: at the highest dose activation, most hits filed as activators; 0.34% of 260,000 active; AID 1631, 2009; also: % is scaled to controls: 0 for no effect and ±100 for the full control effect; nearly all actives have a fitted effect of over 55% in size
#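 ATP formation by purified human PK-M2, quantified via coupled luciferase luminescence after 1 h at room temperature with 0.1 mM ADP and 0.5 mM PEP final.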
# Tb PGK inh: qHTS Assay to Find Inhibitors of Phosphoglycerate Kinase | PGK/GAPDH coupled, Kinase-Glo luminescence, 60 min | Potency, µM (top dose mostly 57.5 µM), for inactives: at the top dose activity change, negative = inhibition, actives largely listed as inhibitors | 0.043% of 380,000 active; also: % is scaled to controls: 0 for no effect and ±100 for the full control effect; nearly all actives have a fitted effect of over 60% in size
# Target sequence (P07378 whole entry, looked up): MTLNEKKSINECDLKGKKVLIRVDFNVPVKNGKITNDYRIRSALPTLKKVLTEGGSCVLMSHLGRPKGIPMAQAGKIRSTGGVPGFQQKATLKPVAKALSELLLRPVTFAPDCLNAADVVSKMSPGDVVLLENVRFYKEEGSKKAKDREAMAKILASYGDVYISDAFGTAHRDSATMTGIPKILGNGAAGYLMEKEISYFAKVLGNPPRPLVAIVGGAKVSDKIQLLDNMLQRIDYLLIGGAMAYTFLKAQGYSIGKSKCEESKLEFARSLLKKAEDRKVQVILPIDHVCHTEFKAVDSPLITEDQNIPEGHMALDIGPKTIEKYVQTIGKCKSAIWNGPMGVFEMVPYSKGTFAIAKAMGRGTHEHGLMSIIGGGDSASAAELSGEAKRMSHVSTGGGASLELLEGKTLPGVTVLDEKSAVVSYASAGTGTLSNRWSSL
#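 Recombinant glycosomal PGK reaction used 1,3-bisphosphoglycerate generated in-well by GAPDH (100nM final) in 100mM TEA pH 7.6, 5mM MgCl2, 0.01% Tween-20. After 60 minutes at room temperature, ATP was read by Kinase-Glo Plus luminescence end-point.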
# Tb PFK inh: qHTS Assay to Find Inhibitors of T. brucei phosphofructokinase | ATP-dependent 6-phosphofructokinase (Trypanosoma brucei brucei), O15648 | T. brucei PFK, ADP-Glo luminescence | Potency, µM (titrated, usually from 57.5 µM), for the others: at the top dose activity, negative = inhibition, most hits filed as inhibitors | 0.17% of 330,000 active | AID 485367, 2010;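 also: 0% = uninhibited 1x PFK enzyme wells and -100% = no-enzyme wells; nearly all actives have a fitted effect of over 60% in size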
#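 Compounds were pin-transferred as a titration series up to 57 uM into substrate buffer (0.5 mM F6P, 0.1 mM ATP, pH 8.0), then 1.25 nM PFK was added and reactions ran 45 min before ADP-Glo detection.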
# * hit, by the source's call; i = inactive; ? = inconclusive; · = no result given. An excerpt weighted towards active compounds, which were near 2.4% of everything screened. Unless noted, calls follow the shape of the dose curve; as a rule, active = well fitted curve in the direction sought with a large enough effect; inconclusive = small, poorly fitted or top-dose-only effect, or another doubt; inactive = no such curve, though single readings can be large; an effect the other way counts as inactive or inconclusive. Potency is read from the fitted curve at half-maximal effect.
SMILES,ELG1 repair inh,Rango complex inh,Rango release inh,PKM2 act,Tb PGK inh,Tb PFK inh
Cc1nn(Cc2ccc(Cl)cc2)c(C)c1NC(=O)c1cc(-c2ccc3c(c2)OCO3)on1,18µM*,-1%,1%,4%,-7%,0%
O=C(C[C@H]1C[C@@H]2c3cc(NC(=O)c4ccc5c(c4)OCO5)ccc3O[C@@H]2[C@H](CO)O1)NCc1cc(F)ccc1F,·,·,·,·,-3%,·
CC(C)CCn1c(=O)c2cccnc2n(CC(=O)Nc2ccccc2)c1=O,·,·,·,·,-3%,·
CN(C)c1ccc(C(C(=O)NCC2CCCO2)N(C(=O)c2snc(C(N)=O)c2N)c2ccc3c(c2)OCO3)cc1 (stereo not drawn),21µM*,-2%,-3%,6%,-8%,-2%
C=C(C)Cn1c(Sc2nc3ccccc3[nH]2)nc2c1c(=O)[nH]c(=O)n2C,26µM*,-3%,0%,0%,-8%,2%
Cn1ncc(C(=O)N2CCN(c3ccccc3)CC2)c1C1CCN(C(=O)OC(C)(C)C)CC1,·,·,·,·,5%,·
Cc1cc(SCC(=O)N2c3ccccc3NC(=O)CC2C)nc2ccccc12 (stereo not drawn),·,·,·,·,-3%,·
CC1CN(C2=N/C(=C/c3ccc4c(c3)OCO4)C(=O)N2)CC(C)O1 (stereo not drawn),21µM*,?,?,-7%,9%,4%
CCCCn1c(SCC(=O)Nc2nnc(C(C)C)s2)nc2c1c(=O)n(C)c(=O)n2C,18µM*,1%,-8%,1%,-1%,0%
O=C(O)CCC(=O)Nc1nnc(C(F)(F)F)s1,-3%,-1%,-8%,-2%,-5%,1%
N/C(=N/O)c1ccccc1N1CCC(Cc2ccccc2)CC1,15µM*,-1%,-11%,-7%,-7%,-2%
O=C(c1ccc(S(=O)(=O)N2CCCCC2)cc1)N1CCN(CCN2C(=O)c3cccc4cccc(c34)C2=O)CC1,3.3µM*,-2%,-8%,-2%,-8%,-1%
N#CCCn1nc(-c2ccccc2)cc1Nc1ccccc1NC(=O)C(F)(F)F,-10%,?,-12%,6%,2%,-1%
COC(=O)c1ccc(CN2CCN(CC=C(C)C)C(CCO)C2)cc1 (stereo not drawn),10%,0%,0%,3%,i,5%
CCN(CC(=O)Nc1ccccc1OC)C(=O)c1ccc(N(C)S(=O)(=O)c2ccc(C)cc2)cc1,16µM*,-4%,-2%,·,3%,-1%
Cc1ccc(-c2cc(-c3ccco3)c3c(N)c(C(=O)NN)oc3n2)cc1,13µM*,?,?,9%,-3%,-9%
O=C(CN1C(=O)c2ccccc2C1=O)N1CCOCC1,6%,-4%,-2%,-5%,i,-2%
CCOC(=O)Cc1csc(NC(=O)CSc2nnc(-n3nc(C)cc3C)c3ccccc23)n1,?,-1%,7%,-1%,5%,-4%
COc1ccc(C2CC(c3ccccc3)=NN2C(=O)CN2CCN(Cc3ccccc3)CC2)cc1 (stereo not drawn),18µM*,?,6%,-4%,i,-1%
COc1ccccc1N1CCN(C(=O)c2cccc3c(=O)c(C)c(-c4ccccc4)oc23)CC1,21µM*,-1%,-7%,3%,-1%,-7%
